# Experimental data from the supplement of paper PMC6555819.
# Tested on: VDR:RXRa (NR concentration 270 nM, RXRa partner concentration 90 nM)
# Experiment: PBM binding z-score (relative to random genomic background probes); higher = stronger binding; sequences stand for … in GC…GCGATTGACAGCGTAGAATGAAGG
# Protocol: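 Protein-binding microarray (Agilent 4x180K custom design, double-stranded 60-nt probes: 5' GC cap, 34-nt variable region, 24-nt constant primer region; full probe sequence given). Purified or IVT nuclear receptor:RXRα heterodimers (3:1 NR:RXRα, mostly 270:90 nM) or homodimers were incubated for 1 h in PBS with 2% milk and no ligand, then detected with Alexa488 antibodies. Fluorescence from o1-orientation probes (~5 replicates averaged) was converted to z-scores against 500 random hg19 background probes. Variable regions are seed direct-repeat (DR0–DR5) sites, all their single-nucleotide variants and half-site ablations.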
row,Sequence,PBM binding z-score
1,CCGGCTAGGTCAATGGTCAGCTAAAGCAGCTCGC,0.907
2,GGTACAGGGTCAGCTAGAGGCCAGAGTATGGAAA,3.29
3,ACTCGGAGGACAAAGGCCAGAGCTACGCCAGTGA,-0.667
4,ATATGTAGGTTAAGGGTCAGTCAGGTTGGTTCGC,4.37
5,CGTCAAAGTTCAAGGTACCGTAACAGAAAGCAGC,3.76
6,TCGAGTAGGTGACCAATGGGGCATTCAGCTTTCT,-0.154
7,ACTAGCAGGCCAAGTTCGGGTCACTCAAACAAAG,2.43
8,CCGACTGGGGCAAAGGTTACCGTACTCAGTACGA,1.39
9,AGTCAAAGTTCACTAGGTAACGTGAGATTCAGCT,3.88
10,TCACCAAGGTGAGCTGAGGTCGTTGATCCAACTC,3.97
11,CATTCAGGGTCAGCTAGGCCAGAGTAGGGACGGC,4.34
12,AATACAGGGTCATCGTAGCCCAGAGTACGCACAG,4.83
13,CAAACTAGGTCAAGCGGTCAAAGTCCGCTTCCCG,2.99
14,CGAGCTAGGTCATCCAGGACAGTGAATACATTGA,4.4
15,CCTGGTTGGTCAGGAGGTCACACACCGGATATGA,3.73
16,TCTTGGAGATCAGCAGGTTAAGAAAGCTGGCCAA,0.335
17,ACTTCCGGGTCAACGAGGTTATAGCACGCGTATA,7.62
18,CCTATCAGTTGACCATAAGGGCAACCGAAGCTCG,0.912
19,CGTCCAAGGTCAGAGAGGTCAGTGAGTGCCGAGT,7.44
20,CGTCAAAGTTCAACTAAGGTAACCTAAAGCACGC,4.68

row,Sequence,PBM binding z-score
1,CGAACTAGGTCAAGGACAGTGACTCTCCGCACGC,1.19
2,CCGACTGGTGCAAAGGTTACCATACTCAGTACGA,1.74
3,CATACAGGGTCTGCTAGGCCAGAGTAGGGACGGC,-0.426
4,GCATATAGGTAAGACAAGGTGAAAGTCCGATTGT,0.0453
5,TAACCAAGGTGAGCTGAGGTCGTTGATCCAACTC,4.26
6,CCATACGGGTCAAGGTTATAGCACGGGTGGTACG,3.11
7,CAAACTAGGTCACAGAGGTCAAAGTCCGTGCGTA,8.16
8,CGAACTAGGTCATTGACAGAACAGTGAATAGTAA,1.97
9,TCAGACAGGTGAAGGTGACTCAGGTACGCAGTCG,1.04
10,CCTACTGCGCCATCAGGTCATTGATATCAACGTT,2.07
11,CCTATTAGTTGGCCATAAGGGCAACCGAAGCTCG,0.196
12,GGAACGAGGGCAAGTTGACAGCAGAGTTTGATGG,0.799
13,AATACAGGGTCATCGTAGGCCATAGTACGCACAG,5.58
14,CCTACCGGGCCAAAGGTCATTGATTCCAATGCTC,4.8
15,ACTCGAAGGACAAAGGTCAGAGCTACGCCAGTGA,2.96
16,GCAGACAGGTGAAACGCAGGGAACTCAGGGTGGC,-0.604
17,CCTACTGGGCCATCAGGTCATTGGTATCAACGTT,2.04
18,TCTATTAGTTGATTAGTGCAACCGAAACAGCGGA,0.827
19,TCATATAGGTATACAGGTGAAAGTCCGTAAGTTA,1.07
20,AGTCAAAGTTCAGGACGAGGTAACGAAAAGCACG,2.95
